Data on one sequence can be found in publication PMC7862700, “An all-to-all approach to the identification of sequence-specific readers for epigenetic DNA modifications on cytosine”.

Assay in all cases: DAPPL (digital affinity profiling via proximity ligation, sequencing); 10 mM Tris-HCl pH 7.5, 50 mM NaCl, 1 mM DTT, 4% glycerol, room temperature, 30 min; GST-TFs on glutathione beads, 16-mer random dsDNA library, 0.1% formaldehyde crosslink after washing; high values mean tight binding
The target of test [1] is T1, FEV (Homo sapiens, UniProt Q99581 1-238).
T1 sequence: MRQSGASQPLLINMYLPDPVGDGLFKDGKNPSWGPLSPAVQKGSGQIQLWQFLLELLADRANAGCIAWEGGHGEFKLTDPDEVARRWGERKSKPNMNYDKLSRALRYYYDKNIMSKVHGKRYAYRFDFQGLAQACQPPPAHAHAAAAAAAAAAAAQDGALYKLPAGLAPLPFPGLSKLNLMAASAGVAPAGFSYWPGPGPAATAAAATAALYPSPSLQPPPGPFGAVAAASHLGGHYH
The settings on record: protein: recombinant; tags: N-terminal GST; dsDNA, one strand shown. An outline of the steps:
(§1)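 A tag-only sample was pooled with DNA-barcoded human transcription factors that had been expressed in yeast as GST fusions and captured on glutathione beads. The pools were incubated for 30 min at room temperature with 200 nmole of a random double-stranded 16-mer DNA library in Tris/NaCl/DTT/glycerol buffer, then washed, crosslinked with 0.1% formaldehyde, proximity-ligated (BsaI/T4 ligase, 1 h, 37 °C), PCR-amplified and sequenced on an Illumina NextSeq500. Binding signal is each hexamer's read frequency for a factor divided by its frequency for the tag-only sample.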

The target in test [2] is ETV5 (Homo sapiens, UniProt P41161 1-510). The settings on record: protein: recombinant; tags: N-terminal GST; dsDNA, one strand shown. The essentials: as §1
Sequence of ETV5 (P41161 whole entry): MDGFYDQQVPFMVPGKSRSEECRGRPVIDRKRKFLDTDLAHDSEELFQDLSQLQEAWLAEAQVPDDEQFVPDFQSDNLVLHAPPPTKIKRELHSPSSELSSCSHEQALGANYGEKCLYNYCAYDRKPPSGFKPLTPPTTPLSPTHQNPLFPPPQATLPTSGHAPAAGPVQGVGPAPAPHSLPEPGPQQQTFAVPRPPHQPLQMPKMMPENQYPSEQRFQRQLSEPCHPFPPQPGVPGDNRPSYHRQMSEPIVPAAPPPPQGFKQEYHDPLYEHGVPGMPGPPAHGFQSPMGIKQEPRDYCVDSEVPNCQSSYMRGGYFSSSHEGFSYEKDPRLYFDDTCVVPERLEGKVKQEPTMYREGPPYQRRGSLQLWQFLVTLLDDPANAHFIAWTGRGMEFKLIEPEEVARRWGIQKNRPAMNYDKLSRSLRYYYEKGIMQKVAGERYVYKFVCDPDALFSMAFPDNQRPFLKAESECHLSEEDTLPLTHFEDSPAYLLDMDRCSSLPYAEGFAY
The target of test [3] is HSF1 (Homo sapiens, UniProt Q00613 1-529). The settings on record: protein: recombinant; tags: N-terminal GST; chain copies: 3; dsDNA, one strand shown. The essentials:
as §1

The target in test [4] is T2, SPIC (Homo sapiens, UniProt Q8N5J4 1-248).
T2 sequence: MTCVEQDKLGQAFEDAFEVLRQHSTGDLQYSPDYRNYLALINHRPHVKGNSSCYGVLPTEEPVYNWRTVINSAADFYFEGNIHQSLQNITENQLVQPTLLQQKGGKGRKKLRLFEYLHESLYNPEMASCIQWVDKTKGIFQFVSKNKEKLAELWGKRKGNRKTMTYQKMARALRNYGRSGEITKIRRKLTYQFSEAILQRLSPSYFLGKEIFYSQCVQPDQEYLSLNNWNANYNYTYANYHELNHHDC
The settings on record: protein: recombinant; tags: N-terminal GST; dsDNA, one strand shown. The essentials: as §1

For test [5], the target named is ELF4 (Homo sapiens, UniProt Q99607 1-663). The settings on record: protein: recombinant; tags: N-terminal GST; dsDNA, one strand shown. An outline of the steps:
as §1

For test [6], the target named is T3, ELK4 (Homo sapiens, UniProt P28324-2 1-405).
T3 sequence: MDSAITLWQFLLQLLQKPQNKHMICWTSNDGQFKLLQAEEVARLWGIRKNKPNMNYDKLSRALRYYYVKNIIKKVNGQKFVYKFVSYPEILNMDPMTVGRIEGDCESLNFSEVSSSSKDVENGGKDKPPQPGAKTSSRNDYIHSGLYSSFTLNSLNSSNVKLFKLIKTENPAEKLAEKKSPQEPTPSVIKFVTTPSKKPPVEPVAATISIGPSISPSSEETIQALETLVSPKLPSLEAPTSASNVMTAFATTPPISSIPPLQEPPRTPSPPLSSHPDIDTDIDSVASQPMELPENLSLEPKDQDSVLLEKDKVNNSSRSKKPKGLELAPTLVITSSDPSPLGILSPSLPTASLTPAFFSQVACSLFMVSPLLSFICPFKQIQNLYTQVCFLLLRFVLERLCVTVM
The settings on record: protein: recombinant; tags: N-terminal GST; dsDNA, one strand shown. An outline of the steps:
as §1

Test [7] deals with T4, ETV2 (Homo sapiens, UniProt O00321 1-342).
T4 sequence: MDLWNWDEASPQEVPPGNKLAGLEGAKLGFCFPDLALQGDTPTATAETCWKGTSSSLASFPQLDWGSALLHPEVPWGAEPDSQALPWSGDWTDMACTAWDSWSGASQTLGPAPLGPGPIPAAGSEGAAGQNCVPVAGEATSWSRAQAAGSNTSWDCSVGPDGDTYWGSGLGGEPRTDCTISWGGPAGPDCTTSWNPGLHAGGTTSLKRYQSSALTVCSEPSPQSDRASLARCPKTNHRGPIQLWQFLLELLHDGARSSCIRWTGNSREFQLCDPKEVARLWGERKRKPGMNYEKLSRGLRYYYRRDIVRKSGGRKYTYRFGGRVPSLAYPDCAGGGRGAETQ
The settings on record: protein: recombinant; tags: N-terminal GST; dsDNA, one strand shown. An outline of the steps: as §1

In test [8] the target is T5, ELF3 (Homo sapiens, UniProt P78545 1-371).
T5 sequence: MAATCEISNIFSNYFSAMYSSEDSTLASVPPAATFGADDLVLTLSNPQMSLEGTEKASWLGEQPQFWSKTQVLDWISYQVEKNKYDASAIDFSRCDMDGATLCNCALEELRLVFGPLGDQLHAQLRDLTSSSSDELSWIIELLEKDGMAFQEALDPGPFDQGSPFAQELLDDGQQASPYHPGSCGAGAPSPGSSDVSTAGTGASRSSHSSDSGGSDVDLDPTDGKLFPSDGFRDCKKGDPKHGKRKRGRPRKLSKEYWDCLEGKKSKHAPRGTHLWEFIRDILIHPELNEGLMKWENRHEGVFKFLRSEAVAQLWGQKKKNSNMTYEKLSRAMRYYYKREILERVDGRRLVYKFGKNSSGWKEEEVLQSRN
The settings on record: protein: recombinant; tags: N-terminal GST; dsDNA, one strand shown. The essentials:
as §1

For test [9], the target named is CRX (Homo sapiens, UniProt O43186 1-299). The settings on record: protein: recombinant; tags: N-terminal GST; dsDNA, one strand shown. An outline of the steps:
as §1

In test [10] the target is ETV1 (Homo sapiens, UniProt P50549 1-477). The settings on record: protein: recombinant; tags: N-terminal GST; dsDNA, one strand shown. The essentials: as §1
Sequence of ETV1 (P50549 whole entry): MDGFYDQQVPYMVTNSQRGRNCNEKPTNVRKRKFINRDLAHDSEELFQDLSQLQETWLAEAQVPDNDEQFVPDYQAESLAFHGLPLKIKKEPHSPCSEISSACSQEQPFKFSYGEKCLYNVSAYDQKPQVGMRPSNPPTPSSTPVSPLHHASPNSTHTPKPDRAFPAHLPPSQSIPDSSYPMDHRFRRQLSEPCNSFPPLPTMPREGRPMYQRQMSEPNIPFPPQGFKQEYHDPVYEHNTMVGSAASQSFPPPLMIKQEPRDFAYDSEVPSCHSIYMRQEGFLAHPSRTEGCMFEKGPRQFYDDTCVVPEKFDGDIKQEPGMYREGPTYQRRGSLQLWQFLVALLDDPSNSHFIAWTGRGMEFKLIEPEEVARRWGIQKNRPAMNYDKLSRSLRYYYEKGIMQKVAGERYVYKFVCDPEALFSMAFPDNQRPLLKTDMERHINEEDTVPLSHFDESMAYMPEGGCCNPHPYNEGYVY
Test [11] has as its target T6, ERF (Homo sapiens, UniProt P50548 1-548).
T6 sequence: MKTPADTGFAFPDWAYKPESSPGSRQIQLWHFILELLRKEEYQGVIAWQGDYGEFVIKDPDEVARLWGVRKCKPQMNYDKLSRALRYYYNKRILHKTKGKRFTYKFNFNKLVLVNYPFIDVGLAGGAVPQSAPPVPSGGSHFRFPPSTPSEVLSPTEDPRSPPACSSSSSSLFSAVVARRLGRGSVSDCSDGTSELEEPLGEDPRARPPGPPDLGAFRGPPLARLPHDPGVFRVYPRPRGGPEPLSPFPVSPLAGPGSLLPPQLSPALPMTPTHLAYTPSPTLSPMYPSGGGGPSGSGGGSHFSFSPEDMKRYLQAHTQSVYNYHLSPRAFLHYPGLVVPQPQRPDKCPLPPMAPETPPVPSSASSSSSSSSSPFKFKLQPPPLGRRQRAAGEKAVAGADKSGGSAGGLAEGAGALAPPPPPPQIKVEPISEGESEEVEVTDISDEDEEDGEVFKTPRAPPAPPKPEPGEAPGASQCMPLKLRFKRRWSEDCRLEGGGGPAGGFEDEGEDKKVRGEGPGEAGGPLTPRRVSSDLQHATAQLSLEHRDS
Particulars: protein: recombinant; tags: N-terminal GST; dsDNA, one strand shown. An outline of the steps:
as §1

The target of test [12] is T7, ETV3L (Homo sapiens, UniProt Q6ZN32 1-361).
T7 sequence: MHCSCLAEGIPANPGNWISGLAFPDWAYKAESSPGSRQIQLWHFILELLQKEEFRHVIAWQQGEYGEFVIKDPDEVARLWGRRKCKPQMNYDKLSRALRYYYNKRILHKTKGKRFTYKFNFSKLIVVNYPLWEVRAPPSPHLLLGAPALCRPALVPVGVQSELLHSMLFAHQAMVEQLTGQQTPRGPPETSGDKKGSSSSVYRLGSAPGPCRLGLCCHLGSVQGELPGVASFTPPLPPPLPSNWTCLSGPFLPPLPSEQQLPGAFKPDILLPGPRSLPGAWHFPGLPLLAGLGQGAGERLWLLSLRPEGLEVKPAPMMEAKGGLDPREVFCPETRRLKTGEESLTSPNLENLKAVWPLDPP
Particulars: protein: recombinant; tags: N-terminal GST; dsDNA, one strand shown. The essentials: as §1

Test [13] deals with T8, ETS2 (Homo sapiens, UniProt P15036 1-469).
T8 sequence: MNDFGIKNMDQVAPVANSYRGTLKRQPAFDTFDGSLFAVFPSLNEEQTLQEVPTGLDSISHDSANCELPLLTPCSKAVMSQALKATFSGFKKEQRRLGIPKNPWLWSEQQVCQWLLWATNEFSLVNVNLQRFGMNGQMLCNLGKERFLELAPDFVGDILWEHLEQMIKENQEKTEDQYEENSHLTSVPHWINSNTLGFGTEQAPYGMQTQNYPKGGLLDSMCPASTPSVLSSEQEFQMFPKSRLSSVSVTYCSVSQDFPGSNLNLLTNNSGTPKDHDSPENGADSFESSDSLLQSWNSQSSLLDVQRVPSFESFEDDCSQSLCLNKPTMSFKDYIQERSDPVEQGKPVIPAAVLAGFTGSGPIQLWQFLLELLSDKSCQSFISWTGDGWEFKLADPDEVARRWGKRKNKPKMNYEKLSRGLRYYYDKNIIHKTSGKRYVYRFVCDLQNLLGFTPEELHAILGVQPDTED
The settings on record: protein: recombinant; tags: N-terminal GST; dsDNA, one strand shown. The essentials:
as §1

In test [14] the target is T9, SPDEF (Homo sapiens, UniProt O95238 1-335).
T9 sequence: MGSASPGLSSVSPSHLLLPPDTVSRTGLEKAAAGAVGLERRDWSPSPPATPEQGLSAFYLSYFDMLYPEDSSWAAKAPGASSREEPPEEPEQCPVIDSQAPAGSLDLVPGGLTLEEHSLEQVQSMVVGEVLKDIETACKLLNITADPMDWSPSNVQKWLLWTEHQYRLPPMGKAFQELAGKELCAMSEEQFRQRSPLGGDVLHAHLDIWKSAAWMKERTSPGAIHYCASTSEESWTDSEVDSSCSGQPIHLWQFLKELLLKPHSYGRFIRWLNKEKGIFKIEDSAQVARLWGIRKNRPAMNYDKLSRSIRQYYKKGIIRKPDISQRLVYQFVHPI
The settings on record: protein: recombinant; tags: N-terminal GST; dsDNA, one strand shown. An outline of the steps: as §1

In test [15] the target is T10, ETV7 (Homo sapiens, UniProt Q9Y603 1-341).
T10 sequence: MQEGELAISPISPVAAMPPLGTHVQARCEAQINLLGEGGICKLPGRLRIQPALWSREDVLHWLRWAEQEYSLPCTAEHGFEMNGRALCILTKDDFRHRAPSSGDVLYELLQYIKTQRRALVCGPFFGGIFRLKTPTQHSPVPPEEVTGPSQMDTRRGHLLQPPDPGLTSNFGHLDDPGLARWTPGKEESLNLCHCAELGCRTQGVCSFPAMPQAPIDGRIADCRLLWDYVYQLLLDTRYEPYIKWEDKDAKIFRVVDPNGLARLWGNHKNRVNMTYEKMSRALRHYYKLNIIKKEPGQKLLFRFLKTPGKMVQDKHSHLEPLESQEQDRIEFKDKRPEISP
The settings on record: protein: recombinant; tags: N-terminal GST; dsDNA, one strand shown. An outline of the steps: as §1

Test [16] has as its target T11, ELF5 (Homo sapiens, UniProt Q9UKW6-2 1-255).
T11 sequence: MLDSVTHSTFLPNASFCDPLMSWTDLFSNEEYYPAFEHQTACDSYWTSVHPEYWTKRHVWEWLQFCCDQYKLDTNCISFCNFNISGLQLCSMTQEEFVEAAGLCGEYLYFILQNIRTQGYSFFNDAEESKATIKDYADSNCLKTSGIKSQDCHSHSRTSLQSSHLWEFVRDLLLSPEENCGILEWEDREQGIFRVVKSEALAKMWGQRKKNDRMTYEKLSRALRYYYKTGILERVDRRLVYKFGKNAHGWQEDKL
Particulars: protein: recombinant; tags: N-terminal GST; dsDNA, one strand shown. An outline of the steps: as §1

Test [17] deals with T12, ETV3 (Homo sapiens, UniProt P41162-2 1-143).
T12 sequence: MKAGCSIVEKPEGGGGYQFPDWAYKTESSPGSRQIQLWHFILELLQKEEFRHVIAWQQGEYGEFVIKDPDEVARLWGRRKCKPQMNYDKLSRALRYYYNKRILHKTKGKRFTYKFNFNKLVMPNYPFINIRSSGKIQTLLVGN
The settings on record: protein: recombinant; tags: N-terminal GST; dsDNA, one strand shown. The essentials:
as §1

For test [18], the target named is ETV6 (Homo sapiens, UniProt P41212 1-452). The settings on record: protein: recombinant; tags: N-terminal GST; dsDNA, one strand shown. The essentials:
as §1

Sequence of ETV6 (P41212 whole entry): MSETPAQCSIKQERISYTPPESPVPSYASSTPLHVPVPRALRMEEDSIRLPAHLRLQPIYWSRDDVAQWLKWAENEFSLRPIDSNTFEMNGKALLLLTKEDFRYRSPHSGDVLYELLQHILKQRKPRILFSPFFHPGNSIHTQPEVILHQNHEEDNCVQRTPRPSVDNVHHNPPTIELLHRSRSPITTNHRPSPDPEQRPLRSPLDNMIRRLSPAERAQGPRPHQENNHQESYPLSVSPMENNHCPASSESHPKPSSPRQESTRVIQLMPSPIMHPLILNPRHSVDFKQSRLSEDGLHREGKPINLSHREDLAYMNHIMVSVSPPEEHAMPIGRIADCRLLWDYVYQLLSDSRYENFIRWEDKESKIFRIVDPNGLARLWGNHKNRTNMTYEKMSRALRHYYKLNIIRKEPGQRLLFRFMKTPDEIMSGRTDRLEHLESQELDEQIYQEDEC
Sequence of ELF4 (Q99607 whole entry): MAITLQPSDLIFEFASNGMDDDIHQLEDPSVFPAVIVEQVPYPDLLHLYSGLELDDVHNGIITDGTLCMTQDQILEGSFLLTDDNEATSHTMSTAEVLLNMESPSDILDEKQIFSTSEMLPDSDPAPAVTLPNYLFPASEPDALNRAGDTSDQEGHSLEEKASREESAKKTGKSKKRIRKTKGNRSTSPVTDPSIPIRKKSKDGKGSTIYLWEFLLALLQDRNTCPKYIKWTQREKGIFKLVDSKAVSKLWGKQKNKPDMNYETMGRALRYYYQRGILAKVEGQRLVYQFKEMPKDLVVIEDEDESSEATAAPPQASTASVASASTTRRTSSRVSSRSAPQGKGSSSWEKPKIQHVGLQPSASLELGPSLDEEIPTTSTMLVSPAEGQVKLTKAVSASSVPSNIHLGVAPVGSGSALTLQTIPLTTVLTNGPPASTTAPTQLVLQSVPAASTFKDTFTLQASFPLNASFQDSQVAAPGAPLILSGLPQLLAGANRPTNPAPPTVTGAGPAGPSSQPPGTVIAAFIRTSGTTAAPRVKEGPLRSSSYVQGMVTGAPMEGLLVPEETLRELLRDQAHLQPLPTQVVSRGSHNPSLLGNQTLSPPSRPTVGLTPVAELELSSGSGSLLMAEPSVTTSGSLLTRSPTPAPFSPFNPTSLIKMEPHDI
Sequence of HSF1 (Q00613 whole entry): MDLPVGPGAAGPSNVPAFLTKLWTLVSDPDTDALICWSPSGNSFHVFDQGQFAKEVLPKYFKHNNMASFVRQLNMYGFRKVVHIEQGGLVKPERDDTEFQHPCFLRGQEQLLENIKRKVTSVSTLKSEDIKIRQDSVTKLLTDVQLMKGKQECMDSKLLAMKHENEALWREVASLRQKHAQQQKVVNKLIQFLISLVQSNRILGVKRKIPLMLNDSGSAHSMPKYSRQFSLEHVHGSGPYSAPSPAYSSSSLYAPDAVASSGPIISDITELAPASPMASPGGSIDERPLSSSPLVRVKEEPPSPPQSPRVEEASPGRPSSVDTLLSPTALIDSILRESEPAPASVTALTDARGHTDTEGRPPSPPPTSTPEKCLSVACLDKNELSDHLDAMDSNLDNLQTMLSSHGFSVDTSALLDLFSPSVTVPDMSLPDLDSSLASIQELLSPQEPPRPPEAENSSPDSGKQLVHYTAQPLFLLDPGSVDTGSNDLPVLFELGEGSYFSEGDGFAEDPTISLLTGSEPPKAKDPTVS
Sequence of CRX (O43186 whole entry): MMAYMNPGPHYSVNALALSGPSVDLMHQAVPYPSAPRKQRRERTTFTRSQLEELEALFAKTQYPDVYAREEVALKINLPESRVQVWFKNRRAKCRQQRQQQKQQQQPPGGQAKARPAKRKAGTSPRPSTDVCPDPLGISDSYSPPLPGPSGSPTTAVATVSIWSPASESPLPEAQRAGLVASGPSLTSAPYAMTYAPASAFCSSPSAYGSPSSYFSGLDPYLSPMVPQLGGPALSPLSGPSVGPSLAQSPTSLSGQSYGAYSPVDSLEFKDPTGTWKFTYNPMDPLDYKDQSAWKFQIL

As for TCTTGG, the binding signal in test [1] was 1.3 fold enrichment (6-mer frequency, TF over GST control); in test [2], 1.32 fold enrichment (6-mer frequency, TF over GST control); in [3], 1.39 fold enrichment (6-mer frequency, TF over GST control); in [4] it was 1.47 fold enrichment (6-mer frequency, TF over GST control); in test [5], 1.39 fold enrichment (6-mer frequency, TF over GST control); in [6], 1.41 fold enrichment (6-mer frequency, TF over GST control). Moreover, the binding signal in [7] was 1.22 fold enrichment (6-mer frequency, TF over GST control); in test [8] it was 1.41 fold enrichment (6-mer frequency, TF over GST control); in test [9], 1.32 fold enrichment (6-mer frequency, TF over GST control); in [10], 1.23 fold enrichment (6-mer frequency, TF over GST control); in [11], 1.4 fold enrichment (6-mer frequency, TF over GST control); in test [12], 1.43 fold enrichment (6-mer frequency, TF over GST control). Also, the binding signal was 1.27 fold enrichment (6-mer frequency, TF over GST control) in [13]; 1.27 fold enrichment (6-mer frequency, TF over GST control) in test [14]; 1.38 fold enrichment (6-mer frequency, TF over GST control) in test [15]; 1.31 fold enrichment (6-mer frequency, TF over GST control) in test [16]; 1.29 fold enrichment (6-mer frequency, TF over GST control) in test [17]; 1.19 fold enrichment (6-mer frequency, TF over GST control) in test [18].
